# From article PMC5540273 (PLoS ONE, 2017)
# Assays:
# Settings in all cases: concentration: 1 μM, replicates: in singlicate; n = 1
# [1] = system: TLK1
# [2] = system: TLK2
# [3] = system: TNIK
# [4] = system: TNK1
# [5] = system: TNK2
# [6] = system: TNNI3K
# [7] = system: T1, TRKA
# T1 construct: gene NTRK1
# [8] = system: TRKB
# [9] = system: T2, TRKC
# T2 construct: gene NTRK3
# [10] = system: TRPM6
# 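Also: KINOMEscan kinase panel screen.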
Compound,%Inh [1],%Inh [2],%Inh [3],%Inh [4],%Inh [5],%Inh [6],%Inh [7],%Inh [8],%Inh [9],%Inh [10]
Cc1ccc(NC(=O)Nc2ccc(Cl)cc2)cc1-c1ccc(C(=O)Nc2ccncc2)cc1 [GSK1398472],0%,0%,0%,0%,16%,25%,0%,0%,9%,14%
Cc1ccc(NC(=O)Nc2ccc(Cl)c(C(F)(F)F)c2)cc1-c1ccc(C(=O)Nc2ccncc2)cc1 [GSK1398470],20%,8%,9%,20%,10%,64%,11%,0%,0%,6%
COc1ccc(-c2coc3ccc(-c4nnc(C)o4)cc23)cc1,12%,6%,0%,0%,0%,0%,0%,0%,0%,0%
COC(=O)c1cccc(NC(=O)NC2CCN(c3ccnc(Nc4ccc(OC)cc4)n3)C2)c1 (stereo not shown) [GSK1379746],0%,0%,0%,0%,12%,0%,34%,71%,86%,11%
CC(=O)c1cccc(NC(=O)NC2CCN(c3ccnc(Nc4ccc(F)cc4)n3)C2)c1 (stereo not shown) [GSK1379710],12%,25%,3%,0%,7%,5%,56%,69%,81%,32%
COc1ccc(CSc2nnc(-c3ccc4c(c3)CCO4)o2)cc1,0%,0%,0%,0%,0%,0%,0%,0%,0%,0%
COC(=O)C(Cc1ccccc1)NC(=O)NC1CCN(c2ccnc(Nc3ccc(F)cc3)n2)C1 (stereo not shown) [GSK1379714],10%,0%,6%,0%,4%,0%,98.2%,23%,25%,0%
Cn1cncc1-c1cc2c(Nc3ccc(OCc4ccccc4)cc3)ncnc2cn1 [GW281179],18%,0%,0%,1%,20%,11%,0%,37%,0%,12%
CN1c2ccc(-c3ccc(C(N)=O)cc3)cc2-c2[nH]ncc2S1(=O)=O,36%,0%,45%,24%,0%,0%,0%,0%,0%,13%
COc1ccc(CSc2nnc(-c3ccc4ncsc4c3)o2)cc1C(F)(F)F,0%,7%,0%,0%,0%,0%,0%,0%,13%,0%
CCn1c(-c2ccccc2)nc2cnccc21 [SB-733416],0%,0%,0%,31%,17%,16%,0%,0%,25%,0%
Cn1cncc1C(=O)NC1CCN(c2ccnc(Nc3ccc(F)cc3)n2)C1 (stereo not shown) [GSK1379717],18%,0%,0%,0%,10%,0%,0%,17%,48%,31%
NS(=O)(=O)c1cccc(N/C=C2\C(=O)Nc3ccc(S(=O)(=O)Cc4c(Cl)cccc4Cl)cc32)c1 [GSK398099],75%,0%,91.8%,0%,26%,4%,49%,0%,29%,37%
O=C1NC(=O)C(c2ccc(Cl)cc2)=C1Nc1ccc(O)cc1 [SB-340867],10%,0%,0%,46%,0%,0%,0%,5%,0%,9%
Cc1c(Cn2c(C)c(C)n3c(=O)cc(N4CCOCC4)nc23)cccc1C(F)(F)F [GSK2328680],0%,0%,0%,0%,13%,0%,12%,0%,21%,0%
O=C1NC(=O)C(c2ccc(Cl)cc2)=C1Nc1cccc(Cl)c1 [SB-317651],12%,0%,0%,0%,0%,0%,23%,21%,0%,0%
O=C(Nc1n[nH]c2nc(-c3cccs3)c(Br)cc12)C1CCCC1 [SB-743341],0%,0%,0%,0%,0%,0%,16%,22%,9%,0%

Compound,%Inh [1],%Inh [2],%Inh [3],%Inh [4],%Inh [5],%Inh [6],%Inh [7],%Inh [8],%Inh [9],%Inh [10]
Cl.Cl.Cl.N#Cc1ccc(CCNc2nccc(-c3cccc(CN4CCNCC4)c3)n2)cc1 [GSK2137462],9%,3%,3%,4%,5%,18%,56%,0%,0%,0%
Fc1ccc(-c2nc3n(c2-c2ccncc2)CCS3)cc1 [GI98581],0%,0%,18%,0%,11%,2%,11%,0%,17%,23%
COc1cccc(CNC(=O)NC2CCN(c3ccnc(Nc4ccc(F)cc4)n3)C2)c1 (stereo not shown) [GSK1379723],0%,0%,0%,0%,16%,4%,0%,0%,5%,0%
Cc1ccccc1Cn1ccn2c(=O)cc(N3CCOCC3)nc12 [GSK2269905],0%,0%,0%,6%,32%,4%,0%,0%,0%,2%
CNC(=O)c1ccc(C)c(-n2c(C)cc(OCc3ccc(F)cc3F)c(Br)c2=O)c1,0%,0%,0%,0%,0%,0%,0%,0%,0%,0%
Cc1ccc(NC(=O)Nc2ccccc2)cc1-c1ccc(C(=O)Nc2ccncc2)cc1 [GSK1398471],19%,4%,0%,18%,13%,49%,23%,0%,0%,27%
Cc1nccc(-c2c(-c3ccc(F)cc3)ncn2CCCN2CCOCC2)n1.Cl [SB-282975],0%,0%,0%,37%,26%,0%,0%,0%,16%,0%
Cc1c(Cn2c3ccccc3n3c(=O)cc(N4CCOCC4)nc23)cccc1C(F)(F)F [GSK2306394],5%,0%,0%,0%,3%,0%,0%,0%,0%,0%
CNc1nc(-c2ccc3c(N)n[nH]c3c2)cc(N2C[C@@H](C(=O)NC3CCCCC3)OC[C@H]2C)n1 [GSK2375584],17%,5%,8%,13%,17%,2%,11%,0%,0%,0%
COc1cccc(NC(=O)Nc2ccc(C)c(-c3ccc(C(=O)Nc4ccncc4)cc3)c2)c1 [GSK1398474],11%,0%,0%,10%,16%,20%,4%,0%,2%,31%
CS(=O)(=O)CCNCc1nc(-c2ccc3ncnc(Nc4ccc5c(cnn5Cc5ccccc5)c4)c3c2)cs1.Cl.Cl [GW569716],0%,0%,0%,0%,18%,0%,0%,73%,40%,0%
Fc1ccc(-c2nn3cccc(F)c3c2-c2ccncc2)cc1 [GW475620],0%,0%,32%,0%,12%,0%,15%,0%,2%,0%
Nc1nccc(-c2c(-c3ccc(F)cc3)ncn2C2CCN(Cc3ccccc3)CC2)n1 [SB-219980],0%,0%,96.5%,35%,10%,0%,0%,0%,0%,0%
FC(F)(F)c1ccccc1-c1cc(-c2c[nH]nc2-c2ccccn2)ccn1 [GW679396],0%,0%,18%,1%,0%,0%,39%,0%,0%,3%
COc1ccc(CSc2nnc(-c3ccc4nccn4c3)o2)cc1C(F)(F)F,6%,13%,0%,0%,3%,0%,18%,0%,38%,0%
COc1ccc(Nc2nccc(NCCNC(=O)Nc3cc(C)ccc3C)n2)cc1 [GSK1379899],0%,0%,0%,0%,0%,0%,3%,0%,7%,0%
CC[C@@H]1CO[C@H](C(=O)Nc2ccccc2)CN1c1cc(-c2ccc3c(N)n[nH]c3c2)nc(NC)n1 [GSK2376236],21%,0%,0%,4%,0%,17%,9%,0%,0%,35%
